Source: PubChem (several laboratories)
Compounds with a hit are over-represented: about 4% of the library has one in this group of screens.
Peg3 promoter: Peg3 promoter activity inhibition; HeLa PEG-Prom luciferase reporter, luminescence, overnight; inhibition, % at 20 µM; 1.7% of 360,000 active; AID 588405;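 active = inhibition of at least 50% at 20 µM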
MITF TRPM1 inh: inhibitors of MITF-driven TRPM1 promoter in melanoma cells | SK-MEL-5 TRPM1 promoter luciferase, 24 h | inhibition, % at 12.5 µM | 0.83% of 330,000 active;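 active = mean inhibition across replicates of 60% or more, whatever share of single replicates reaches that level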
HIF-2a block: inhibitors of HIF-2a; 786-0 RCC cells HIF-2a reporter, luciferase luminescence, overnight; inhibition, % at 18.8 µM; 0.72% of 360,000 active; AID 624352;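 active = inhibition of the luminescence signal of 40% or more relative to plate controls, in a single-dose primary screen at 18.75 µM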
TWEAK-Fn14 inh: inhibitors of TWEAK-Fn14 interaction signaling | TWEAK-stimulated Fn14 reporter cells, luciferase luminescence, 8 h | inhibition, % at 10 µM | 2% of 360,000 active | AID 1159606; in the data active = inhibition above about 50%
EBV LMP1 NFkB: reduces LMP1-driven NF-kappaB luciferase signal | LMP1-induced NF-kappaB luciferase reporter cells, luminescence | inhibition, % at 12.5 µM | 0.69% of 350,000 active | AID 504558; in the data active = inhibition above about 41%;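 note: 0% = neutral control wells and 100% = reference inhibitor control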
TROY NFkB inh: blocks TROY-dependent signaling in reporter cells; Q293 LMP1-TROYcd NF-kB luciferase reporter, 4 h; 0.98% of 360,000 active; inhibition, % at 10 µM;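 active = compounds whose plate-normalised and pattern-corrected inhibition of the luciferase reporter signal at the single screening dose is 50% or more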
* marks the source's active call; other numbers are inactive results; u = inconclusive; x = not tested or not shown.

SMILES	Peg3 promoter	MITF TRPM1 inh	HIF-2a block	TWEAK-Fn14 inh	EBV LMP1 NFkB	TROY NFkB inh
Oc1ccc2ccccc2c1N=Nc1ccccn1	8.7	59.7	-70.3	-79.6	63.0*	-16.6
COc1ccc(NC(=O)CS(=O)(=O)c2ccccc2Cl)cc1	-33.7	-3.7	-48.3	2.1	-1.5	-26.6
CC(OC(=O)/C=C/c1ccc2ccccc2n1)C(=O)Nc1ccc(S(N)(=O)=O)cc1 (stereo not drawn)	14.1	50.4	30.9	58.1*	-25.4	16.6
CCOC(=O)N1CCN(C(=O)CNC(=O)c2ccc(Br)o2)CC1	-2.1	-4.0	14.1	3.4	-5.7	-3.7
O=C(COc1ccc(F)cc1)N1CCC(Cc2ccccc2)CC1	-48.2	-6.0	-90.9	-14.4	3.2	-45.0
O=C(Nc1ccc(Cl)cn1)c1cc2ccccc2o1	-144.4	-16.3	-51.5	45.8	-12.5	10.2
NC(=O)c1nsc(C(=O)N(c2ccccc2)C(C(=O)NCc2ccc(F)cc2)c2ccc(O)cc2)c1N (stereo not drawn)	55.1*	10.3	20.4	22.3	5.2	-0.5
COc1ccc(Cn2c(=O)[nH]c3cc(C(=O)N4CCN(c5ccccc5OC)CC4)ccc3c2=O)cc1	15.6	18.0	4.9	52.6*	1.7	31.2
CCOc1ccccc1CNC(=O)C1CCN(C(=O)c2sccc2-n2cccc2)CC1	-14.2	10.9	-20.7	64.0*	-4.8	25.7
COc1ccccc1-c1csc(C(C)(O)c2cccc(F)c2)n1 (stereo not drawn)	-0.4	x	2.6	-3.4	x	7.2
CCCCC[C@@H](C)N1C[C@@H](COCc2ccccc2)Oc2cc(N3CCC[C@@H]3COC)ccc2S1(=O)=O	x	x	-27.8	-2.2	x	-34.9
CCCC(=O)NC(c1ccc(OC)c(OC)c1)c1cc(Cl)c2cccnc2c1O (stereo not drawn)	47.7	u	6.0	8.9	32.1	6.7
Oc1c(C=Nc2ccccc2)sc2ccccc12	-174.2	-18.3	-267.2	67.5*	-48.4	36.6
Nc1nc2c(ncn2[C@@H]2O[C@H](CNCc3ccc(Oc4cc(-n5cccn5)ncn4)cc3)[C@@H](O)[C@H]2O)c(=O)[nH]1	-4.8	x	0.2	-5.7	x	-1.9
NC1(C#Cc2ccc3c(=O)c4ccccc4sc3c2)CCCCC1	-105.4	-40.8	-70.6	81.4*	8.3	48.5
COc1cc(C)nc(NCc2ccccc2)n1	-8.8	-8.6	0.9	-40.4	-2.4	-8.2
CCOC(=O)c1sc(NC(=O)c2ccc(S(=O)(=O)N3CCCCC3)cc2)nc1-c1ccccc1	31.8	-2.5	4.4	71.3*	-9.1	16.7
COc1ccccc1-c1nc(C(=O)NCC2CCCO2)cc2c1[nH]c1ccccc12 (stereo not drawn)	25.4	x	20.4	23.6	-14.0	3.4
Cc1cccc(OCC(=O)NNc2c3ccccc3nc3ccccc23)c1	47.9	9.3	15.2	27.7	-9.3	-2.7
CC(=O)Nc1cccc(C(=O)/C=C/c2ccc(C)cc2)c1	96.9*	22.6	-18.1	70.7*	4.1	-3.5
C[C@@H]1CN([C@@H](C)CO)C(=O)CCCn2nncc2CO[C@H]1CN(C)Cc1cccnc1	2.7	x	1.8	12.7	-5.2	-1.7
CN(CC(=O)Nc1ccc(F)c(F)c1F)C(=O)c1ccc2c(c1)S(=O)(=O)N=C1CCCCCN12	-2.8	0.1	1.5	2.0	4.9	4.2
C=CCNC(=O)CSc1nnc(-c2ccccc2Br)n1-c1cccc(C(F)(F)F)c1	51.9*	4.2	0.3	-0.7	2.1	-6.6
O=c1c2ccccc2oc2ccc(C#CC3(O)CCCCC3)cc12	37.2	3.9	-2.2	98.3*	-11.9	88.7*
COc1ccc(-c2cc3nnc(-c4ccccc4)nc3s2)cc1	-56.6	11.1	-51.2	71.7*	23.9	63.4*
SMILES	Peg3 promoter	MITF TRPM1 inh	HIF-2a block	TWEAK-Fn14 inh	EBV LMP1 NFkB	TROY NFkB inh
CC(C)c1ccc(N(C(=O)c2snc(C(N)=O)c2N)C(C(=O)NC2CCCC2)c2ccncc2)cc1 (stereo not drawn)	-18.2	-9.1	-99.9	13.5	-3.2	14.9
COc1ccccc1-c1sc2ccccc2c1-c1ccc(OCCN2CCCCC2)cc1	91.3*	1.5	7.1	-12.7	-22.5	-7.3
CCOC(=O)[C@]12CCCC=C1N(CCc1ccc(OC)c(OC)c1)C(=O)[C@H](CC(=O)N1CCSCC1)C2	x	x	-7.0	x	x	x
COc1ccc(C2=NO[C@@H]3C(=O)N(c4ccc5c(c4)OCCO5)C(=O)[C@H]23)cc1OC	-87.4	4.8	30.3	80.8*	16.6	69.1*
CC(=O)c1ccc(Nc2nc(C)cc(C)n2)cc1	-184.8	-64.3	-234.4	-3.1	79.9*	-49.7
CC1(C(=O)NS(=O)(=O)c2ccc(Br)cc2)CCN1C(=O)CCc1cccs1 (stereo not drawn)	0.8	x	7.3	13.7	x	10.8
CN(C)c1ccc(/C=N/NC(=S)NCc2ccco2)cc1	-66.6	-36.5	-60.1	-13.3	1.8	-30.7
COc1ccc(/C=N/Nc2nc3ccccc3[nH]2)cc1OC	-186.5	-84.0	-188.0	-9.6	-5.2	-63.6
O=C(Nc1nc(-c2ccc(S(=O)(=O)N3CCCCCC3)cc2)cs1)c1ccccc1	28.7	39.5	7.2	69.7*	26.6	45.3
Cn1c2ccccc2c(=O)c2ccc(C#CC3(N)CCCCC3)cc21	51.6*	10.6	-100.2	33.7	1.0	62.3*
O=C(c1ccccc1)c1ccc(OCC(O)CNCc2ccc(F)cc2)cc1 (stereo not drawn)	-8.9	4.3	9.3	-3.9	34.8	-9.0
COc1cc(CNCCO)cc(Cl)c1OCc1ccc(Cl)cc1Cl	104.7*	6.9	4.6	-11.9	-0.8	0.0
O=C(N[C@H](CO)Cc1ccccc1)[C@H]1O[C@@H](n2ccc(=O)[nH]c2=O)[C@H](O)[C@@H]1O	6.5	x	-6.9	-3.4	x	1.6
CC(OC(=O)/C=C/c1cccs1)C(=O)Nc1ccc(S(N)(=O)=O)cc1 (stereo not drawn)	2.7	5.1	7.4	4.7	-2.4	-5.4
Cc1csc(SCC(=O)c2c(N)n(CC(C)C)c(=O)n(C)c2=O)n1	14.0	23.2	-26.1	51.8*	9.9	21.4
CCC(=O)Nc1c(S(=O)(=O)c2ccccc2)c2nc3ccccc3nc2n1C(C)c1ccccc1 (stereo not drawn)	35.5	-3.5	27.4	50.4*	2.2	72.6*
CC(Nc1nc(N2CCNCC2)nc2ccccc12)c1ccccc1 (stereo not drawn)	101.6*	53.6	30.3	-141.0	-14.4	9.6
O=C(CCCN1C(=O)/C(=C/c2cccs2)SC1=S)NNC(=O)c1ccccc1O	34.4	11.7	40.7*	-4.9	12.3	11.6
Cc1ccc(-c2nc(-c3ccccc3)no2)c(Cl)c1	9.0	49.3	61.4*	100.9*	39.6	81.3*
O=C(Cn1cc(C(=O)C(=O)N2CCOCC2)c2ccccc21)Nc1cccc(C(F)(F)F)c1	-2.1	x	-7.8	-12.9	-5.9	-2.8
